# Six1-Eya2 blk = blocks human Six1 binding to Eya2. Q15475+O00167. AlphaScreen GST-Six1/His-Eya2 binding, biochemical; active compounds read low. activity change, % (no concentration beside the values). 0.56% of 360,000 active; in the data active = activity change below about -65%; inconclusive = mostly about -30% to -63%
#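 Compounds are tested against tagged Six1 and Eya2 proteins bridged by glutathione donor and nickel acceptor beads; after a one-hour incubation at 37 °C without light, AlphaScreen emission is recorded.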
# BAZ2B inh = inhibitors of human BAZ2B bromodomain; AID 504333; Q9UIF8; Potency, µM (doses to about 114 µM), hits mostly inhibitors; AlphaScreen BAZ2B-H3K14Ac peptide displacement; 4.4% of 360,000 active; also: nearly all actives have a fitted effect of over 60% in size
#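 BAZ2B 50 nM plus b-H3(5-23)K14Ac 50 nM, PBS pH 7.4/0.01% Tween-20, 30 min RT; compound added (max 110 uM), 30 min RT; streptavidin donor/Ni-chelate acceptor beads 10 ug/mL final, 20 min dark; AlphaScreen read.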
# HP1b binding inh = blocks HP1-beta chromodomain binding to methylated histone tails. P83916. AlphaScreen HP1-beta / biotin-H3K9me3 peptide binding. 0.56% of 390,000 active. Potency, µM (series often up to 114 µM), most hits filed as inhibitors. AID 540317; also: nearly all actives have a fitted effect of over 70% in size
#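 HP1-beta protein (50 nM final) preincubated 30 min at room temperature with biotinylated H3(1-18)K9me3 peptide (50 nM) in PBS pH 7.4, 0.01% Tween-20, then compound added for 30 min. AlphaScreen streptavidin donor/nickel chelate acceptor beads (10 ug/mL final), 30 min dark, luminescence read.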
# JMJD2A Tudor inh = blocks the human JMJD2A Tudor domain. O75164. AlphaScreen JMJD2A-Tudor / H3K4me3 peptide binding. Potency, µM (doses to about 114 µM), hits mostly inhibitors. 4.4% of 390,000 active; also: nearly all actives have a fitted effect of over 50% in size
# CtBP-E1A inh = CtBP/E1A binding inhibition; activity change, % (no concentration beside the values); AlphaScreen GST-E1A/His-CtBP binding, 1536-well; active compounds read low; AID 651724; 0.49% of 340,000 active; in the data active = activity change below about -65%; inconclusive = mostly about -30% to -63%
#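 AlphaScreen with 125 nM GST-E1A and 125 nM His-CtBP (5X stocks) in Tris pH 8.0, 300 mM NaCl, BSA, Tween 20, TCEP. Compounds preincubated 2 h at 37 deg C, then glutathione donor/nickel acceptor beads added for 1 h at 37 deg C in dark.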
# G9a inh = G9a (human) methyltransferase inhibition | Q96KQ7 | AID 504332 | G9a H3K9 monomethylation, AlphaScreen, 2 h | Potency, µM (titrated, usually from 102 µM), most hits filed as inhibitors | 8.8% of 350,000 active; also: nearly all actives have a fitted effect of over 75% in size
#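 Compounds were preincubated with 20 nM G9a for 15 min, after which biotinylated H3K9 peptide (500 nM) and SAM (20 uM) started a 2 h room-temperature reaction. Monomethylated product was quantified by antibody-based AlphaScreen chemiluminescence.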
# Hits are given with their value; - = inactive; ? = inconclusive; . = not tested or not shown. Shown are actives, neighbours in structure and some others; about 10% of the full set was active somewhere. Unless noted, calls follow the shape of the dose curve; as a rule, active = well fitted inhibition curve with a large enough effect; inconclusive = small, poorly fitted or top-dose-only effect; inactive = no such curve, though single readings can be large or run the other way.
SMILES,Six1-Eya2 blk,BAZ2B inh,HP1b binding inh,JMJD2A Tudor inh,CtBP-E1A inh,G9a inh
CCC(C)(C)n1nnnc1C(c1cc2cccc(C)c2[nH]c1=O)N1CCCC1 (stereo not drawn),-,-,-,-,-,11.2µM
N=c1c2c(ncn1-c1ccccc1)Oc1ccc3ccccc3c1C2c1ccc2c(c1)OCO2 (stereo not drawn),.,.,.,45µM,.,.
O=C(Nc1nnc([C@@H]2C[C@H](O)[C@@H](CO)O2)s1)Nc1ccccc1Oc1ccccc1,-,.,.,.,-,.
CC1(C)C(c2ccccc2)=[N+]([O-])C2(CCCCC2=O)N1O (stereo not drawn),-,-,-,-,-,7.9µM
CCCCn1c(=N)c(S(=O)(=O)c2ccc(Cl)cc2)cc2c(=O)n3cccc(C)c3nc21,.,-,-,-,.,-
CCOC(=O)/C=C1\CN(CCC(C)C)S(=O)(=O)c2ccccc21,-,-,-,-,-,35µM
O=C(COc1cccc([N+](=O)[O-])c1)N/N=C/c1ccco1,-,?,-,?,.,?
CNC(=S)NCc1ccc2[nH]c(C)cc2c1,-,.,-,?,.,-
COC(=O)c1cn(CC(=O)N2C(C)CCCC2C)c2ccccc12 (stereo not drawn),-,-,-,-,-,-
Cc1ccc(C2CC(=O)Oc3cc(O)ccc32)cc1 (stereo not drawn),-,-,-,-,-,-
Cc1cc(-c2ccccc2)nc2oc(C(=O)NN)c(N)c12,-,-,-,-,-,-
CC(C)c1nc(C(=O)N2CCc3c([nH]c4ccccc34)C2c2ccccn2)cs1 (stereo not drawn),-,22.4µM,-,56.2µM,-,.
CC(C)(CN1CCOCC1)NS(=O)(=O)c1ccccc1,-,-,-,-,-,.
CNc1c(C(=O)O)ccc2c1C(=O)c1ccccc1C2=O,-,35µM,45µM,-,-,14µM
Cc1cccc(C(=O)NCC(=O)N(C)CC(=O)Nc2ccc(N3CCOCC3)cc2)c1,-,-,-,-,-,?
CCN(CC)C(=O)Cc1c(OC)ccc2cc(Br)ccc12,-,-,-,-,-,-
Cn1c(=S)[nH]c2[nH]c(=O)cnc2c1=O,-,-,-,89µM,-,?
Cc1ccccc1C(=O)NNC(=S)NC(=O)c1cccs1,-,-,-,-,.,?
O=C(NCCc1ccccc1)c1ccc2c(c1)N(Cc1ccccc1Cl)C(=O)c1ccccc1S2,.,-,-,-,.,-
Cc1cc(-c2n[nH]c(=S)n2/N=C/c2cc([N+](=O)[O-])ccc2Cl)n[nH]1,-80,?,?,7.9µM,-81,1.8µM
COc1ccc(OC)c(CNC(=O)c2cc3ccc4cccnc4c3[nH]2)c1,.,-,-,?,.,-
Cn1nc(C(F)(F)F)c(-c2ccccc2)c1NC(=O)c1nccnc1C(=O)O,-,79µM,-,?,-,.
O=C(NC1CCCc2c1cnn2-c1ccc(F)cc1F)c1ccccc1N1CCOCC1 (stereo not drawn),-,-,-,-,-,.
CC(=C/c1ccco1)/C=N/NC(=O)Cc1cccn1C,-,45µM,-,-,-,?
CCOc1[nH]n(-c2ccccc2)c(=O)c1C=Nc1ccccc1,-,?,-,-,.,20µM
SMILES,Six1-Eya2 blk,BAZ2B inh,HP1b binding inh,JMJD2A Tudor inh,CtBP-E1A inh,G9a inh
CCOC(=O)c1c(C)[nH]c(C)c1C(=O)CSc1nnc(-c2ccco2)n1Cc1ccccc1,-,?,-,-,-,?
COCCNC(=O)C1CCCN(C(=O)c2ccc(SC(F)(F)F)cc2)CC1 (stereo not drawn),-,.,.,.,-,.
O=C(CC(=O)N/N=C/c1ccccc1O)NCc1cccnc1,-90,?,-,-,-,-
COc1cccc(/C=C/C(=C2/C(=O)N(c3ccccc3)N=C2C)c2ccc(C)cc2)c1OC,-,?,?,?,-,1.1µM
Cc1ccc(NC(=O)CC(O)(C(F)(F)F)C(F)(F)F)cc1,-,-,-,-,-,-
Cc1cc(N2CCC(C)CC2)nc2cccc(O)c12,-,-,-,?,-,50µM
Cc1csc(=O)n1CCC(=O)OCC(=O)NNC(=O)c1ccccc1,-,-,-,-,-,56.2µM
